# Experimental data taken from PubChem BioAssay AID1159580 (chemical genetic matrix, 2015).
# Out of some 5,500 compounds screened, about 2,000 (36%) were called active. Roughly 18% stayed inconclusive and do not appear here. Some of the results follow. Unmarked numbers belong to inactive results. No stated cut-off is given here; in the data, active means normalized growth mostly below about 0.91 (no sharp cut-off); inconclusive means no clear call, values can overlap the other calls; inactive means mostly above about 0.92.
# Test: chemical genetic growth profiling, strain panel (AID 1159580);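 further: tested at 20 µM; growth read once vehicle control cultures reached saturation at 30 °C; 1 = growth at the plate median or of vehicle wells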
# Settings: growth OD
# [1] = S. cerevisiae deletion strains, locus YAL013W, strain DEP1, stronger effect = lower value
# [2] = S. cerevisiae deletion strains, locus YBR229C, strain ROT2, stronger effect = lower value
# [3] = S. cerevisiae deletion strains, locus YCL061C, strain MRC1, stronger effect = lower value
# [4] = S. cerevisiae deletion strains, locus YDL101C, strain DUN1, stronger effect = lower value
# [5] = S. cerevisiae deletion strains, locus YDR150W, strain NUM1, stronger effect = lower value
# [6] = S. cerevisiae deletion strains, locus YEL061C, strain CIN8, stronger effect = lower value
# [7] = S. cerevisiae deletion strains, locus YGR078C, strain PAC10, stronger effect = lower value
# [8] = S. cerevisiae deletion strains, locus YHR030C, strain SLT2, stronger effect = lower value
# [9] = S. cerevisiae deletion strains, locus YHR087W, strain rtc3, stronger effect = lower value
# [10] = S. cerevisiae deletion strains, locus YJL187C, strain SWE1, stronger effect = lower value
# [11] = S. cerevisiae deletion strains, locus YJR043C, strain POL32, stronger effect = lower value
# [12] = S. cerevisiae deletion strains, locus YJR075W, strain HOC1, stronger effect = lower value
# [13] = S. cerevisiae deletion strains, locus YKL190W, strain CNB1, stronger effect = lower value
# [14] = S. cerevisiae deletion strains, locus YLR039C, strain RIC1, stronger effect = lower value
# [15] = S. cerevisiae deletion strains, locus YLR058C, strain SHM2 (second series), stronger effect = lower value
# [16] = S. cerevisiae deletion strains, locus YLR085C, strain ARP6, stronger effect = lower value
# [17] = S. cerevisiae deletion strains, locus YLR262C, strain YPT6, stronger effect = lower value
# [18] = S. cerevisiae deletion strains, locus YML094W, strain GIM5, stronger effect = lower value
# [19] = S. cerevisiae deletion strains, locus YMR219W, strain ESC1, stronger effect = lower value
# [20] = S. cerevisiae deletion strains, locus YMR263W, strain SAP30, stronger effect = lower value
# [21] = S. cerevisiae deletion strains, locus YNL153C, strain GIM3, stronger effect = lower value
# [22] = S. cerevisiae deletion strains, locus YNL298W, strain CLA4 (second series), stronger effect = lower value
# [23] = S. cerevisiae deletion strains, locus YNL322C, strain KRE1, stronger effect = lower value
# [24] = S. cerevisiae deletion strains, locus YNR030W, strain Alg12, stronger effect = lower value
# [25] = S. cerevisiae deletion strains, locus YOL006C, strain TOP1, stronger effect = lower value
# [26] = S. cerevisiae deletion strains, locus YPL055C, strain LGE1, stronger effect = lower value
# [27] = S. cerevisiae deletion strains, locus YPL241C, strain CIN2, stronger effect = lower value
# [28] = S. cerevisiae deletion strains, locus YPR135W, strain CTF4, stronger effect = lower value
# [29] = S. cerevisiae deletion strains, locus YDL134C, strain PPH21, stronger effect = lower value
# [30] = S. cerevisiae deletion strains, locus YGR229C, strain SMI1, stronger effect = lower value
smiles,measurement,setting,value
O=C1OC2COC(=O)C2C=C1NC(=O)c1ccc(Cl)cc1 (centres undefined),normalized growth,[1],0.914 (active)
same,normalized growth,[2],0.372 (active)
same,normalized growth,[3],0.125 (active)
same,normalized growth,[4],0.154 (active)
same,normalized growth,[5],0.939
same,normalized growth,[6],0.882 (active)
same,normalized growth,[7],0.438 (active)
same,normalized growth,[8],0.38 (active)
same,normalized growth,[9],0.225 (active)
same,normalized growth,[10],0.381 (active)
same,normalized growth,[11],0.793 (active)
same,normalized growth,[12],0.0733 (active)
same,normalized growth,[13],0.913 (active)
same,normalized growth,[14],0.422 (active)
same,normalized growth,[15],0.506 (active)
same,normalized growth,[16],0.836
same,normalized growth,[17],0.436 (active)
same,normalized growth,[18],0.82 (active)
same,normalized growth,[19],0.143 (active)
same,normalized growth,[20],0.921
same,normalized growth,"S. cerevisiae deletion strains, locus YMR307W, strain GAS1, stronger effect = lower value",0.786
same,normalized growth,[21],0.329 (active)
same,normalized growth,[22],0.698 (active)
same,normalized growth,[23],0.967
same,normalized growth,[24],0.978
same,normalized growth,[25],0.72 (active)
same,normalized growth,[26],0.942
same,normalized growth,[27],0.975
same,normalized growth,[28],0.627 (active)
CCCc1cc(Br)c(-n2cccc2)c(Br)c1,normalized growth,[1],0.998
same,normalized growth,[2],0.993
same,normalized growth,[4],1.01
same,normalized growth,[5],1.01
same,normalized growth,[6],1.02
same,normalized growth,[7],0.997
same,normalized growth,[8],1.08
same,normalized growth,[9],0.994
same,normalized growth,[10],0.992
same,normalized growth,[11],1.02
same,normalized growth,[12],0.994
same,normalized growth,[14],1.09
same,normalized growth,[15],0.998
same,normalized growth,[16],1.08
same,normalized growth,[17],1.05
same,normalized growth,[18],1.01
same,normalized growth,[19],0.994
same,normalized growth,[20],0.938
same,normalized growth,[21],1.01
same,normalized growth,[22],1.06
same,normalized growth,[23],0.997
same,normalized growth,[24],1.01
same,normalized growth,[25],1.04
same,normalized growth,[26],1.13
same,normalized growth,[27],1.02
same,normalized growth,[28],1.05
same,normalized growth,"S. cerevisiae strains, strain wild type, stronger effect = lower value",1.03
Clc1cc(Cl)cc(-n2cccc2)c1,normalized growth,[1],1.02
same,normalized growth,[2],0.995
same,normalized growth,[3],1.03
same,normalized growth,[4],1.01
same,normalized growth,[29],0.969
same,normalized growth,[5],1.04
same,normalized growth,[6],0.963
same,normalized growth,[7],1
same,normalized growth,[30],0.98
same,normalized growth,[8],0.975
same,normalized growth,[9],0.989
same,normalized growth,[10],1
same,normalized growth,[11],1.02
same,normalized growth,[12],0.981
same,normalized growth,[13],0.988
same,normalized growth,[14],1.04
same,normalized growth,[15],0.994
same,normalized growth,[16],0.949
same,normalized growth,[17],1.05
same,normalized growth,[18],0.991
same,normalized growth,[19],0.997
same,normalized growth,[20],1.01
same,normalized growth,[21],1.01
same,normalized growth,[22],0.951
same,normalized growth,[23],1
same,normalized growth,[24],0.98
same,normalized growth,[25],0.977
same,normalized growth,[26],0.981
same,normalized growth,[27],0.987
same,normalized growth,[28],0.917
Clc1cc(Cl)c(Cl)c(-n2cccc2)c1Cl,normalized growth,[1],0.855 (active)
same,normalized growth,[2],0.914 (active)
same,normalized growth,[4],0.893 (active)
same,normalized growth,[29],0.826 (active)
same,normalized growth,[5],0.863
same,normalized growth,[6],0.763 (active)
same,normalized growth,[7],0.813 (active)
same,normalized growth,[30],0.752 (active)
same,normalized growth,[8],0.178 (active)
same,normalized growth,[9],0.8 (active)
same,normalized growth,[11],0.887 (active)
same,normalized growth,[12],0.707 (active)
same,normalized growth,[13],0.622 (active)
same,normalized growth,[14],0.304 (active)
same,normalized growth,[15],0.938
same,normalized growth,[16],0.41 (active)
same,normalized growth,[17],0.216 (active)
same,normalized growth,[18],0.691 (active)
same,normalized growth,[19],0.952
same,normalized growth,[20],0.916
same,normalized growth,[21],0.933
same,normalized growth,[22],0.641 (active)
same,normalized growth,[23],0.956
same,normalized growth,[24],0.631 (active)
same,normalized growth,[25],0.395 (active)
same,normalized growth,[26],0.785 (active)
same,normalized growth,[27],0.701 (active)
same,normalized growth,[28],0.543 (active)
